SRC2 inh: inhibition of GAL4-SRC2 driven luciferase reporter, primary screen, SRC2 inhibitor project, cell-based, luminescence; Nuclear receptor coactivator 2 (Homo sapiens), Q15596; AID 651957, 2012; actives 0.17% (n = 370,000); HEK293 GAL4-SRC2 luciferase reporter; inhibition, % at 9 µM;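 active = inhibition above the mean inhibition of all tested compounds plus 3 SD, set per campaign, cut at about 52% in these data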;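 note: 0% = DMSO treated cells and 100% = cells given Gossypol at 36 µM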
SRC3 inh: SRC3 coactivator transcriptional activity inhibitors, primary screen, cell-based, luminescence; HEK293 GAL4-SRC3 luciferase reporter; Nuclear receptor coactivator 3 (Homo sapiens), Q9Y6Q9; inhibition, % at 3.6 µM; actives 0.17% (n = 360,000);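 active = inhibition above a per-campaign cutoff, the mean of all compounds plus 3 SD, cut at about 60% in these data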;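 note: 0% = DMSO-treated cells and 100% = gossypol-treated cells at 36 µM; higher means less SRC3-driven luciferase light from the GAL4 reporter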
SRC1 inh: SRC1 coactivator transcriptional activity inhibitors, primary screen, cell-based, luminescence | HEK293 GAL4-SRC1 luciferase reporter | inhibition, % at 3.6 µM | actives 0.12% (n = 360,000);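 active = inhibition above the campaign mean plus 3 SD, with each screening campaign given its own cutoff, cut at about 60% in these data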;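 note: 0% = DMSO treated cells and 100% = gossypol at 36 µM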
LRH-1 inv ag: LRH-1 (NR5A2) inverse agonists, primary screen, cell-based, luminescence, HEK293T, StAR-luciferase reporter | Nuclear receptor subfamily 5 group A member 2 (Homo sapiens), O00482 | LRH-1 transfected, 24 h | inhibition, % at 3.6 µM | actives 0.13% (n = 360,000);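 active = inhibition above the mean inhibition of all tested compounds plus 3 SD, cut at about 73% in these data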;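 note: 0% = DMSO wells and 100% = reporter-only cells lacking LRH-1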
COUP-TFII inh: NR2F2 transcriptional activity inhibitors, primary screen, cell-based, luciferase reporter, HEK293T, luminescence; COUP transcription factor 2 (Homo sapiens), P24468; HEK293T NGFI-A luciferase reporter; inhibition, % at 8.6 µM; actives 0.7% (n = 370,000);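 active = inhibition above a per-plate cutoff, mean inhibition of test wells between control levels plus 3 SD, cut at about 38% in these data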;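 note: cells cotransfected with COUP-TFII expression vector driving the NGFI-A reporter; 0% = median of COUP-TF2 test wells and 100% = reporter-only cells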
Target sequence (P24468 whole entry, looked up): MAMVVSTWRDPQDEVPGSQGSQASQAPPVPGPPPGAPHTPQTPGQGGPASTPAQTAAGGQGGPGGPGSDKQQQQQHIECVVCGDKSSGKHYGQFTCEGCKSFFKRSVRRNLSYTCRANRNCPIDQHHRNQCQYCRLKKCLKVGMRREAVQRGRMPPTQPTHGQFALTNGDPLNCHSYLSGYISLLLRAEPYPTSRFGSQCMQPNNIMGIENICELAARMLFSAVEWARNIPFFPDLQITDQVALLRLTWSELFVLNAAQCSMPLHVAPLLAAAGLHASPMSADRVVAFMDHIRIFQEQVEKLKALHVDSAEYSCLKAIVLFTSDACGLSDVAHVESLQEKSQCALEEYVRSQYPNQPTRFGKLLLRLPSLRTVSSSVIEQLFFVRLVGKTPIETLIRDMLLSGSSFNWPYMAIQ
Gli-Sufu block: Gli-Sufu pathway antagonists, primary screen, luciferase luminescence, Sufu-KO-LIGHT cells, uHTS; Sufu-KO-LIGHT fibroblasts, Gli luciferase reporter luminescence; inhibition, % at 5 µM; actives 0.74% (n = 340,000); AID 588413, 2011;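 active = inhibition above about 55%, limit read from the data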;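 note: 0% = DMSO-treated cells and 100% = wells with medium but no cells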
Gli-Sufu confirm: Gli-SUFU pathway antagonists, confirmation, single concentration, luciferase luminescence, Sufu-KO-LIGHT cells. shares compounds with Gli-Sufu block. inhibition, % at 5 µM. AID 602428, 2012. Gli luciferase reporter. actives 40% (n = 2,500);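 active = mean inhibition at 5 µM reaching about 45%, limit read from the data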;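 note: plate controls were DMSO-treated cells for no effect and wells lacking cells for full effect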
SufuKO cytotox: cytotoxicity in Sufu-KO-LIGHT cells, confirmation, cytotoxicity control for Gli-SUFU antagonist project, cell-based, ATP luminescence, single concentration | cytotoxicity, % at 5 µM | actives 32% (n = 2,500) | shares compounds with Gli-Sufu block;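 active = mean cytotoxicity at 5 µM above about 25%, limit read from the data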;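 note: cells exposed to compound overnight for roughly 16 to 18 hours; plate controls were DMSO wells with cells for no effect and medium without cells for full effect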
Wnt3a cs: Wnt3a reporter signal inhibition, confirmation, counter-screen for Gli-SUFU antagonist project, Wnt-LIGHT cells, luminescence, single concentration | shares compounds with Gli-Sufu block | Wnt3a-driven luciferase reporter | inhibition, % at 6.25 µM | actives 20% (n = 2,500);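 active = mean inhibition above about 25%, limit read from the data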
* hit, by the source's call; . = no result shown. This is a sample that favours compounds with a hit; in the whole collection about 1.3% have one here.

SMILES | SRC2 inh | SRC3 inh | SRC1 inh | LRH-1 inv ag | COUP-TFII inh | Gli-Sufu block | Gli-Sufu confirm | SufuKO cytotox | Wnt3a cs
CNc1nc(NCc2ccccc2)c2ccccc2n1 | -5 | -15 | -9 | 11 | 7 | 57* | 40 | 15 | -10
CCCCc1ccc(N=N/C(C(=O)Nc2cc(OC)c(NC(C)=O)cc2OC)=C(/C)O)cc1 | 0 | -10 | 0 | -10 | 9 | 64* | 16 | 4 | -40
CCOC(=O)c1ccc(NC(=O)CN2CCc3ccccc3C2)cc1 | -5 | 4 | -5 | -14 | -6 | -16 | . | . | .
O=C1c2ccccc2S(=O)(=O)c2cc(C(=O)N3CCN(c4ccc(Cl)cn4)CC3)ccc21 | -12 | 3 | -3 | 11 | 7 | -3 | . | . | .
O=C(CCS(=O)(=O)c1ccccc1)Nc1ccccc1N1CCOCC1 | 1 | 14 | 7 | -7 | -4 | 66* | 9 | 11 | -13
CN1/C(=C/C(=O)C2CCC2)Sc2ccccc21 | -25 | -102 | -64 | -77 | -55 | -44 | . | . | .
CCc1c(C)nc2cc(-c3ccc(OC)c(OC)c3)nn2c1N1CCCC1 | -9 | 0 | 2 | -2 | -7 | 54 | 55* | 33* | 6
COc1ccc(N2CCN(S(=O)(=O)c3ccc4c(c3)NC(=O)CS4)CC2)cc1 | 10 | -16 | -19 | 2 | 1 | -9 | . | . | .
Cc1nc2ccccc2n1CC(=O)NC(C)C1CC2CCC1C2 (stereo unspecified) | -1 | 16 | 13 | 4 | 30 | 60* | 54* | 15 | 15
CCOC(=O)CNC(=O)CSc1nc(-c2ccc(C)cc2)ns1 | 2 | -1 | -8 | -9 | 4 | -18 | . | . | .
C=CCn1c(O)c(N=NC(=S)Nc2cccc(C)c2)c2ccccc21 | 21 | 25 | -5 | 11 | -3 | 53 | 57* | 26* | -22
CC(=O)N1CCCc2cc(S(=O)(=O)N3CCCC(C(=O)N4CCN(c5cc(C)ccc5C)CC4)C3)ccc21 (stereo unspecified) | 17 | 22 | 21 | 0 | 34 | 50 | . | . | .
Cc1ccc2oc(=O)c3cnn(CC(=O)NC4CCCCC4C)c3c2c1 (stereo unspecified) | -9 | 21 | 8 | -4 | -18 | 99* | 20 | 11 | 1
O=C(COC(=O)c1cc(-c2ccc(Cl)s2)nc2ccccc12)NCc1ccco1 | -25 | 7 | -16 | -24 | -3 | -12 | . | . | .
COC(=O)c1cc(-c2ccc(Oc3ccccc3)cc2)c(=O)n2c1CCC2 | -2 | . | . | . | -12 | . | . | . | .
CCn1cc(C(=O)NCCN(C)CCc2ccccc2)c(=O)c2cc(S(=O)(=O)N(C)C)ccc21 | -9 | -6 | -23 | -9 | -5 | 69* | 24 | 0 | -2
COc1ccc(N2CCN(C(=O)COC(=O)c3c(-c4ccccc4)noc3C)CC2)cc1 | -10 | -11 | 3 | -5 | -1 | 65* | 16 | -1 | 7
Cc1ccc(NC(=O)Nc2nnc(-c3ccncc3)s2)cc1C | 28 | -8 | 3 | -8 | -10 | -13 | . | . | .
CC(C)=CCSc1nnc([C@@H](NC(=O)OC(C)(C)C)C(C)C)o1 | -5 | 15 | -19 | -6 | 8 | 60* | 10 | 25* | -32
CCOC(=O)[C@]12CCCC3=C1N(CCC3)C(=O)[C@@H](CC(=O)NCC1CCCCC1)C2 | -5 | . | . | . | 7 | . | . | . | .

Screening results: PubChem, several laboratories
